# From PubChem BioAssay (NCATS)
# Inconclusive results are not listed. Activity calls are given as the source filed them. Calls come from the whole dose curve; as a rule, active = well fitted inhibition curve with a large enough effect; inconclusive = small, poorly fitted or top-dose-only effect; inactive = no such curve, though single readings can be large or run the other way.
# Target: Retinaldehyde dehydrogenase 3 (Homo sapiens) (UniProt P47895)
# Assay: qHTS for Inhibitors of the Aldehyde Dehydrogenase Family (ALDH1A3) Primary screen (AID 2061315);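 note: plate controls were DMSO vehicle for no effect and reference inhibitor for full effect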
# Conditions: ALDH inhibition qHTS; series mostly up to 56 µM; activity change, negative = inhibition: at the top concentration
row,SMILES,"activity change, negative = inhibition"
1,COc1cccc(NS(=O)(=O)c2ccc(C)cc2)c1C(=O)Nc1nc(-c2ccccc2)cs1,-0.748% (inactive)
2,O=C1c2ccccc2C(=O)N1c1cnc2ccccc2c1,-1.19% (inactive)
3,C=C1C(=O)O[C@H]2/C=C(/C)[C@@H](OC(C)=O)C/C=C(\C)C[C@@H](OC(=O)/C(=C/C)COC(=O)/C(=C/C)CO)[C@@H]12,0.575% [at 28 µM] (inactive)
4,N[C@@H](Cc1ccc(OS(=O)(=O)c2ccccn2)cc1)C(=O)N1CCN(c2ccccc2)CC1,-3.49% (inactive)
5,Cc1cc(C)nc(NC(=S)N2CCN(c3cccc([N+](=O)[O-])c3)CC2)c1,19.4% (inactive)
6,CCc1nn2c(=O)cc(N3C(C)CNCC3C)nc2s1 (stereo not given),17.9% (inactive)
7,Cc1ccc(NS(=O)(=O)c2ccc3c(c2)N(C)C(=O)CO3)cc1C,-9.25% (inactive)
8,Cc1ccc(S(=O)(=O)Nc2ccccc2C(=O)Nc2nc(-c3ccccc3)c(C)s2)cc1,6.1% (inactive)
9,O=C(c1ccccc1O)N(Cc1ccccc1)Cc1cccs1,13.2% (inactive)
10,Cc1cc(C)cc(Cn2ncc3c4sc(C)cc4n(C)c3c2=O)c1,7.7% (inactive)
11,CCC(C)/C=C(C)/C=C/C1=CC2=C(Cl)C(=O)C(C)(OC(C)=O)C(=O)C2(O)C(OC)O1 (stereo not given),-7.05% [at 28 µM] (inactive)
12,Cc1nc(N2CCOCC2)c2nc(-c3ccccc3)n(CCCN3CCCCC3C)c2n1 (stereo not given),-0.319% (inactive)
13,CC1=CC2/C=C(\C)CCC(O)C(=O)C(O)CC(=O)C23C(=O)NC(CC(C)C)C3C1C (stereo not given),0.187% [at 28 µM] (inactive)
14,Clc1ccccc1CSc1nc2ncc(Br)cc2[nH]1,14.9% (inactive)
15,Cc1ccc(-c2csc(NC(=O)c3ccncc3NS(=O)(=O)c3ccc(C)cc3)n2)cc1,14.1% (inactive)
16,O=C(Nc1nc(-c2ccccc2)cs1)c1ccncc1NS(=O)(=O)c1cccnc1,3.78% (inactive)
17,CCCn1c(-c2ccc(F)cc2)nc2c(NC3CC4CCC(C3)N4C)nc(C)nc21 (stereo not given),3.17% (inactive)
18,COc1ccc(C(=O)Nc2ccc(-c3nc4ccccc4[nH]3)cc2)cc1C(F)(F)F,-1.19% (inactive)
19,COc1ccc2c(c1)Oc1nc(-c3ccc(C)cc3)nc(SCC(=O)Nc3cccc(C(=O)O)c3)c1C2,-5.48% (inactive)
20,COc1ccc(C(=O)Nc2ccc(-c3nc4ccccc4[nH]3)cc2)cc1Br,7.82% (inactive)

row,SMILES,"activity change, negative = inhibition"
1,Cc1ccnc(NC(=S)N2CC3CN(c4ncc(C(F)(F)F)cc4Cl)CC3C2)c1 (stereo not given),-13.8% (inactive)
2,O=[S+]([O-])(Nc1ccc(-c2nc3ccccc3[nH]2)cc1)c1ccc2c(c1)CCO2,3.63% (inactive)
3,O=[S+]([O-])(Nc1nccs1)c1ccc(NCc2ccc(Cl)c(Cl)c2)cc1,9.62% (inactive)
4,N#Cc1c(-c2ccccc2C(F)(F)F)nc2ccccc2c1NCc1ccc(-c2cccnc2)cc1,-11.5% (inactive)
5,COc1cccc(C2c3c(ncn(-c4ccccn4)c3=N)Oc3ccc4ccccc4c32)c1 (stereo not given),7.68% (inactive)
6,CCC[C@@H]1C[C@@H](C(=O)N[C@H](C(C)Cl)[C@H]2O[C@H](SC)[C@H](O)[C@@H](O)[C@H]2O)N(C)C1 (stereo not given in full),-10.6% (inactive)
7,Cc1ccc(NS(=O)(=O)c2ccc3c(c2)CCC(=O)N3)cc1C,-3.9% (inactive)
8,CC(=O)c1cccc(NC(=O)c2cnn3c(C)cc(C)nc23)c1,16.1% (inactive)
9,Cc1cc2c(s1)c1cnn(Cc3ccc(C)c(F)c3F)c(=O)c1n2C,6.56% (inactive)
10,COc1cc(O)c(C(CC(=O)N2CCC(Cc3ccccc3)CC2)c2ccc(C)cc2)c(OC)c1 (stereo not given),0.852% [at 114 µM] (inactive)
11,Cc1cccc(-c2csc3ncnc(Sc4nnnn4C)c23)c1,5.36% (inactive)
12,CN(CCC1CCCO1)c1ncnc2ccc(-c3ccc4c(c3)OCO4)cc12 (stereo not given),0.818% (inactive)
13,Clc1cccc(-c2nc(-c3ccc(-c4nn[nH]n4)cc3)no2)c1,-9.28% (inactive)
14,Cc1cc(C)nc(NC(=S)N2CCN(c3ccc(F)c(F)c3F)CC2)c1,13.2% (inactive)
15,Cc1cnccc1-c1nc(Nc2ccc(F)c(F)c2)c2ccccc2n1,-6.72% (inactive)
16,CCCCNc1nc(C)nc2c1nc(-c1ccccc1)n2CC1CCN(C)CC1,9.69% (inactive)
17,N#Cc1nc(Nc2cccc(-c3ccccc3)c2)nc(NC2CCCC2)n1,-0.908% (inactive)
18,O=C(Cc1ccc(Cl)c(Cl)c1)Nc1ccc([S+](=O)([O-])Nc2cccc([N+](=O)[O-])c2)cc1,1.57% (inactive)
19,O=C1c2ccccc2C(=O)N1c1cncc2ccccc12,-2.85% (inactive)
20,COc1c(Cl)cccc1NC(=O)c1c(NC(=O)Cc2ccccc2)sc2c1CCCC2,-7.95% (inactive)
